High-throughput results from PubChem BioAssay.
BAZ2B block = BAZ2B (human) inhibition. Potency, µM (top dose mostly 114 µM), actives largely listed as inhibitors. AlphaScreen BAZ2B-H3K14Ac peptide displacement. Q9UIF8. hit rate 4.4% among 360,000; also: nearly all actives have a fitted effect of over 60% in size
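BAZ2B (50 nM) with biotin-H3(5-23)K14Ac peptide (50 nM) in PBS pH 7.4, 0.01% Tween-20, preformed 30 min, then compound 30 min at room temperature; top concentration 110uM. AlphaScreen streptavidin donor/nickel chelate acceptor beads (10 ug/mL final), 20 min dark, signal read.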
JMJD2A Tudor = inhibitors of human JMJD2A Tudor domain. O75164. AlphaScreen JMJD2A-Tudor / H3K4me3 peptide binding. Potency, µM (titrated, usually from 114 µM), actives largely listed as inhibitors. hit rate 4.4% among 390,000. AID 504339; also: nearly all actives have a fitted effect of over 50% in size
CtBP-E1A blk = inhibitors of CtBP/E1A interaction; AlphaScreen GST-E1A/His-CtBP binding, 1536-well; active compounds read low; activity change, % (test concentration not listed); hit rate 0.49% among 340,000; AID 651724; in the data active = activity change below about -65%; inconclusive = mostly about -30% to -63%
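Protein mix (5X: 125 nM each GST-E1A, His-CtBP) was incubated with pinned compound 2 h at 37 deg C in dark, in 50 mM Tris pH 8.0 buffer with 300 mM NaCl. Glutathione donor and nickel acceptor beads followed; AlphaScreen signal read after 1 h.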
G9a block = inhibitors of human histone lysine methyltransferase G9a; G9a H3K9 monomethylation, AlphaScreen, 2 h; hit rate 8.8% among 350,000; Potency, µM (titrated, usually from 102 µM), most hits filed as inhibitors; Q96KQ7; AID 504332; also: nearly all actives have a fitted effect of over 75% in size
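Quantitative HTS format: methyltransferase activity on a biotin-tagged H3K9 peptide is measured by AlphaScreen, using a rabbit anti-monomethyl-H3K9 antibody with streptavidin donor and anti-IgG acceptor beads. Final levels are 20 nM enzyme, 500 nM peptide, 20 uM SAM; 2 h RT.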
Six1-Eya2 blk = Six1/Eya2 interaction inhibition; Q15475+O00167; AlphaScreen GST-Six1/His-Eya2 binding, biochemical; active compounds read low; activity change, % (concentration not given with the values); hit rate 0.56% among 360,000; AID 651725; in the data active = activity change below about -65%; inconclusive = mostly about -30% to -63%
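AlphaScreen with GST-Six1 and His-Eya2 (5X mix: 250 nM and 500 nM), glutathione donor and nickel acceptor beads; buffer 50 mM Tris pH 8.0, 300 mM NaCl, 1 mM TCEP; 1 h at 37 C in the dark.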
HP1b chromo inh = inhibitors of HP1-beta chromodomain binding to methylated histone tails | P83916 | AlphaScreen HP1-beta / biotin-H3K9me3 peptide binding | Potency, µM (highest dose often 114 µM), actives largely listed as inhibitors | hit rate 0.56% among 390,000 | AID 540317; also: nearly all actives have a fitted effect of over 70% in size
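Compound inhibition of the preformed complex between 50 nM HP1-beta and 50 nM biotinylated H3K9me3 peptide was read by AlphaScreen. Buffer was PBS pH 7.4 with 0.01% Tween-20. Incubations ran 30 min at room temperature, with 10 ug/mL donor/acceptor beads.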
Numbers stand for hits; i = inactive; ? = inconclusive; nt = not tested or not shown; ! = not active in a repeat; [ ] = another dose, or the depositor's remark. An excerpt weighted towards active compounds, which were near 10% of everything screened. Unless noted, calls follow the shape of the dose curve; as a rule, active = well fitted inhibition curve with a large enough effect; inconclusive = small, poorly fitted or top-dose-only effect; inactive = no such curve, though single readings can be large or run the other way.

SMILES | BAZ2B block | JMJD2A Tudor | CtBP-E1A blk | G9a block | Six1-Eya2 blk | HP1b chromo inh
O=C(O)CSc1cccc2cccnc12 | ? | i | ? | 14µM! | ? | i
COc1cc(C(=O)N2CCN(CCCc3ccccc3)CC2)cc(OC)c1OC | nt | 20µM | i | nt | i | i
CC1=NN(C(C#N)c2ccccc2)C(c2ccccc2)C1 (configuration not stated) | i | i | nt | nt | i | i
Cc1cc(=O)[nH]c(NN=C2C3CC4CC(C3)CC2C4)n1 | i | ? | i | 2.5µM | i | i
Cc1nnnn1/C(=C\c1ccccc1)C(=O)OCC(=O)Nc1cccc(S(=O)(=O)N(C)C)c1 | i | i | i | i[0.501 µM] | i | i
CCn1ncc(Br)c1C(=O)Nc1ncc(C)s1 | i | i | nt | ? | i | i
CCNc1nc(C#N)nc2c1ncn2-c1cc(F)cc(F)c1 | i | i | nt | i[0.501 µM] | nt | i
Fc1ccc(CSc2ccc(-c3ccco3)nn2)cc1 | i | i | i | i | i | i
O=c1cc2oc3cc(O)c(O)cc3c(-c3ccccc3O)c-2cc1O | 7.94µM | 3.98µM | nt | 15.8µM | ? | 14.1µM
CN1C(=O)c2ccccc2Sc2ccc(NC(=O)NCc3cccc(Cl)c3)cc21 | i | i | nt | i | nt | i
Cc1cc(Cl)ccc1OCC(=O)NNC(=O)C1CCCO1 (configuration not stated) | nt | i | i | i | i | i
Nc1nc(SCc2ccc(Cl)cc2Cl)c2ncn(C3OC(CO)C(O)C3O)c2n1 (configuration not stated) | nt | i | i | nt | i | i
CCCNC(=O)NS(=O)(=O)c1ccc(Cl)cc1 | i | i | i | i | i | i
Fc1ccccc1CN1CCN(c2ncccn2)CC1 | ? | 6.3µM | i | 22µM | i | i
COc1ccc(C(=O)NCC(c2cccnc2)N2CCc3ccccc3C2)cc1OC (configuration not stated) | 5µM | 32µM | nt | 4.5µM | nt | i
NC(=S)N=Nc1c(O)[nH]c2cc(F)c(F)cc12 | i | i | -71 | i | -65 | i
COC(=O)c1cccc(NC(=O)COC(=O)CSc2nc(C)cc(C)n2)c1 | i | i | i | i | i | i
CC(C)(C)OC(=O)N/N=C\c1ccc(OC(=O)c2ccco2)cc1 | i | 32µM | i | i | i | i
Cc1ccc(C)c(OCC(=O)NC(Cc2c[nH]c3ccccc23)C(=O)O)c1 (configuration not stated) | ? | i | i | nt | i | i
CC1CCC(NC(=S)NCCN(C)C)CC1 (configuration not stated) | 50µM | 7.9µM | i | 40µM | i | i
C/C(=N\NC(=O)Cn1nnc2ccccc21)c1ccco1 | i | i | i | i[0.501 µM] | i | i
O=C(CNC(=O)c1ccccc1)NCC(=O)OCC(=O)c1ccc2ccccc2c1 | nt | i | nt | nt | nt | i
O=C1c2ccccc2C(Nc2ccc3c(c2)OCCO3)N1Cc1ccccc1 (configuration not stated) | 40µM | 40µM | ? | 45µM | i | ?
CCCCc1cc(=O)oc2c(CN(C)C)c(O)c(Cl)cc12 | i | 15.8µM | i | i[12.7 µM] | i | i
O=C(/C=C/c1ccc(O)cc1)c1ccc(NC2=C(N3CCCCC3)C(=O)c3ccccc3C2=O)cc1 | ? | 20µM | i | 14µM | i | i
CSc1ccccc1NC(=O)CN(C)Cc1c(O)ccc2ccccc12 | ? | 56µM | i | 2.2µM | i | i
OC(CNCCc1ccc(C(F)(F)F)cc1)COC(c1ccccc1)c1ccccc1 (configuration not stated) | 25µM | 13µM | i | ? | i | ?
CCC(C)[C@H](NC(=O)NCCCOC(C)C)C(=O)OC (some centres not stated) | i | i | i | i | i | i
Cc1[nH]n(S(=O)(=O)Cc2ccccc2)c(=O)c1N=Nc1ccccc1Cl | nt | ? | i | 50.1µM | i | i
